# According to article PMC10726135, “HNF4α isoforms regulate the circadian balance between carbohydrate and lipid metabolism in the liver”:
# Whole data set: some 18,000 sequences, median “log2 normalized intensity” near 0.39, cut for the highest 2% near 6.6. Many of the other results were omitted from the sample, so the highest values are more common in it than they were.
# Target: T1, HNF4alpha2 (COS-7 nuclear extract) (Homo sapiens, UniProt P41235 1-474)
# T1 sequence: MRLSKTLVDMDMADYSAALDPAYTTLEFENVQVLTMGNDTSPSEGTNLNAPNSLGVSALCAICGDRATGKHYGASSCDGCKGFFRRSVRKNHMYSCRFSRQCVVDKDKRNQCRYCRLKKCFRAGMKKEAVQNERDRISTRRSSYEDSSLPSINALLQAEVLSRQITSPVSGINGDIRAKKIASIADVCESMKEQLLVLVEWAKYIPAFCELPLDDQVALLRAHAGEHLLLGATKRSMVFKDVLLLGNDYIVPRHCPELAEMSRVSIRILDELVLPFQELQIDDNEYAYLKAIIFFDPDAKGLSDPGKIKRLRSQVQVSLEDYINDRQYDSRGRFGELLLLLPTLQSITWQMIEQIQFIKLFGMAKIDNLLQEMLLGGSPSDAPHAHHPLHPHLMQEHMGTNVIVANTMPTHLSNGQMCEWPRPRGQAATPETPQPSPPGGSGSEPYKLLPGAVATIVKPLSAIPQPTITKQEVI
# Experiment: protein-binding microarray; COS-7 nuclear extract on double-stranded Agilent 4x180k PBM; binding buffer, salt, pH and temperature not given in the material; high values mean tight binding
# Conditions: chain copies: 2; label: 3' end of strand 1 on the slide; dsDNA, one strand shown
# Method in brief: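 Binding signal is the background-corrected, normalized gProcessedSignal calculated by Agilent software. It was measured by applying nuclear extracts of COS-7 cells transiently transfected with a human HNF4α isoform expression vector to a custom Agilent SurePrint G3 4x180k array of ~44,000 double-stranded ~60-nt test sequences in quadruplicate, then imaging bound HNF4α on an Agilent G2565CA scanner at 2-µm resolution.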
row,Sequence,binding signal
1,CAACTTTCTCCTCCAGGACCTTGCCCTTTAGCCTAGGGAGATTAGAGTATCGGTCGA,4.23 log2 normalized intensity
2,CTATGGAACATGGACTTTGAACCTCTCTTCGCCTAGGGAGATTAGAGTATCGGTCGA,8.15 log2 normalized intensity
3,TTCCCTCATGATTTAGTAAGTTCAAGAAGAGCCTAGGGAGATTAGAGTATCGGTCGA,0.956 log2 normalized intensity
4,TAATCAGAGCAGGAATTCTGATCTTTGACCGCCTAGGGAGATTAGAGTATCGGTCGA,7.18 log2 normalized intensity
5,TCTTTTCTAAGACATAACACAGGTGACCTTGCCTAGGGAGATTAGAGTATCGGTCGA,4.03 log2 normalized intensity
6,GGGGCAGGTAAGTACCAATATTTGTTAAGTGCCTAGGGAGATTAGAGTATCGGTCGA,1.08 log2 normalized intensity
7,AGGGGCTATTTCTGACCTTTGCACCAGAGAGCCTAGGGAGATTAGAGTATCGGTCGA,6.87 log2 normalized intensity
8,CTCTCGTCACCTCCACCCACCCGTGCATCAGCCTAGGGAGATTAGAGTATCGGTCGA,4.68 log2 normalized intensity
9,ACTTTGCCTTTTGGCTAAAGTCCAAATTCCGCCTAGGGAGATTAGAGTATCGGTCGA,5.14 log2 normalized intensity
10,CCTTTGGACTGTCCTTTGCTAGATTCTTTCGCCTAGGGAGATTAGAGTATCGGTCGA,2.01 log2 normalized intensity
11,TTCCCATTCATAAAATTACGCCACAGAGTTGCCTAGGGAGATTAGAGTATCGGTCGA,-0.871 log2 normalized intensity
12,TTGCCCTTCTTGGATGCCCTTCCCTAACCCGCCTAGGGAGATTAGAGTATCGGTCGA,2.66 log2 normalized intensity
13,ATATCCTGACTGCTGACCTTTAAGCCTATAGCCTAGGGAGATTAGAGTATCGGTCGA,3.85 log2 normalized intensity
14,TCCTATTCGGTGCTGACCTTTGTTCACATTGCCTAGGGAGATTAGAGTATCGGTCGA,5.89 log2 normalized intensity
15,AGATAGCATTCCAAGAGAGCAAAGTGCTTTGCCTAGGGAGATTAGAGTATCGGTCGA,0.587 log2 normalized intensity
16,TCACACACACACACACACACACCCCACACAGCCTAGGGAGATTAGAGTATCGGTCGA,1.75 log2 normalized intensity
17,TTGACCTTTGGCCAAGGGCAGTGTTTGCCCGCCTAGGGAGATTAGAGTATCGGTCGA,5.35 log2 normalized intensity
18,ACCAAGGGTCATGCTGGTCTCCTTGCCCCAGCCTAGGGAGATTAGAGTATCGGTCGA,1.74 log2 normalized intensity
19,CTGCCTTAGTCCCAGTATGGTCTCAGTAATGCCTAGGGAGATTAGAGTATCGGTCGA,-0.127 log2 normalized intensity
20,TCTTTGTTCAGAGGGCATGTTGAGTGGAATGCCTAGGGAGATTAGAGTATCGGTCGA,2.13 log2 normalized intensity
21,CAACTCCAAAGTCCAAAGTCCAGTCTTATCGCCTAGGGAGATTAGAGTATCGGTCGA,8.27 log2 normalized intensity

row,Sequence,binding signal
1,AGAGCACATTCTTCCATATAACCCTTGAACGCCTAGGGAGATTAGAGTATCGGTCGA,3.6 log2 normalized intensity
2,TCCCCACCCCCAACTTCCCCAACCCTTGCAGCCTAGGGAGATTAGAGTATCGGTCGA,6.3 log2 normalized intensity
3,CAAAACTTTAGGACTTTGAACCTTGGGTCTGCCTAGGGAGATTAGAGTATCGGTCGA,7.13 log2 normalized intensity
4,ATCCCCTCCTGGACTTTGGTCTCATGGGCCGCCTAGGGAGATTAGAGTATCGGTCGA,6.4 log2 normalized intensity
5,TTCCTGGATTGTGAAACACAGGACTTGATCGCCTAGGGAGATTAGAGTATCGGTCGA,0.71 log2 normalized intensity
6,GTGCTCTGGGTCTGTCCTTTGTGTTTATGGGCCTAGGGAGATTAGAGTATCGGTCGA,2.66 log2 normalized intensity
7,GAGGTGGGCCCAGGGTTCTCTGTGACCTTTGCCTAGGGAGATTAGAGTATCGGTCGA,6.79 log2 normalized intensity
8,GTAATGACATGCAGTATGGGGACTTTGGACGCCTAGGGAGATTAGAGTATCGGTCGA,5.99 log2 normalized intensity
9,CACAAAAAGGCTGTCACACTTGCCCTTTGCGCCTAGGGAGATTAGAGTATCGGTCGA,4.82 log2 normalized intensity
10,TGGGCTCGGCGCTCCGCTTACTCGGCCTGGGCCTAGGGAGATTAGAGTATCGGTCGA,-0.994 log2 normalized intensity
11,AAAAGTGACCTTTGCTCCAGTTCCCAATAAGCCTAGGGAGATTAGAGTATCGGTCGA,5.9 log2 normalized intensity
12,GGAGAGGATGGGGACAAAGGTCAAGAAAGCGCCTAGGGAGATTAGAGTATCGGTCGA,5.86 log2 normalized intensity
13,CTCAAGTGACCTTTGACCTCTGGCCTTTGCGCCTAGGGAGATTAGAGTATCGGTCGA,10.2 log2 normalized intensity
14,CTTCAAAGGTCGTGTGCTTATCACATCTATGCCTAGGGAGATTAGAGTATCGGTCGA,1.12 log2 normalized intensity
15,TATGCTCTCTCTCCACCTGGAGGGACTTTGGCCTAGGGAGATTAGAGTATCGGTCGA,2.59 log2 normalized intensity
16,CTCAGGTCAGGGAAGACTGATAAGAAAACTGCCTAGGGAGATTAGAGTATCGGTCGA,-0.891 log2 normalized intensity
17,TACCTTTCCTGCATTAACATCAACATGGACGCCTAGGGAGATTAGAGTATCGGTCGA,2.1 log2 normalized intensity
18,ATGGTGGCCATTCTGATTTGATAAGATGTGGCCTAGGGAGATTAGAGTATCGGTCGA,0.774 log2 normalized intensity
19,TCCTTTGGATCATGTGTCTGAGCAAGTTTCGCCTAGGGAGATTAGAGTATCGGTCGA,2.08 log2 normalized intensity
20,CTACAGGTATGCCTTTGAAGAGTACAGCCTGCCTAGGGAGATTAGAGTATCGGTCGA,-0.571 log2 normalized intensity
21,TGGGCCCCACAGTGCATCTGATAAGGTTGTGCCTAGGGAGATTAGAGTATCGGTCGA,0.921 log2 normalized intensity
